Source: PubChem BioAssay (National Center for Advancing Translational Sciences (NCATS))
Only some compounds are listed: those with a hit (about 1.3% of all), similar ones and a draw of the others.
PINK1 modulator: A Quantitative High throughput Screen to Identify Chemical Modulators of PINK1 Expression; PINK1 immunofluorescence, high-content cytometry, 24 h; Potency, µM (highest dose often 76.6 µM), inactives show at the highest dose activation (PINK1 increase), most hits filed as activators; 410,000 compounds, 0.2% hits; AID 624263, 2012; active = well fitted activation curve with a large enough effect; inconclusive = small, poorly fitted or top-dose-only effect; cell line not stated here; also: potency is read from the fitted curve at half-maximal effect; % of control where 0% means no effect; nearly all actives have a fitted effect of over 65% in size
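Cells are seeded, rested 12 hours, then given compound at five concentrations or DMSO for 24 hours. After fixation, blocking and antibody staining, PINK1 amount and mitochondrial localization are scored; CCCP serves as control.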
miR-21 reporter: qHTS Assay for Modulators of miRNAs and/orActivators of miR-21; 340,000 tested, under 10 active; HeLa miR-21 FLuc reporter, luciferase, 48 h; Potency, µM (titrated, usually from 38.3 µM), for inactives: at the top dose activity change, positive = activation, hits mostly activators; AID 2288, 2010;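 also: % of control where 0% means no effect; miR-21 action dims this reporter so a rising signal means less miR-21 action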
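Using DMEM plus 10% FBS, HeLa miR-21-FLuc cells are incubated with test compounds (final up to about 40uM) for 48 hours; firefly luciferase signal is then imaged following reagent-mediated lysis.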
Giardia kill: Small Molecules that selectively kill Giardia lamblia: qHTS | AID 540267, 2011 | 340,000 compounds, 0.15% hits | activity change, % at 7.66 µM, hits read low | Giardia lamblia trophozoite viability; in the data active = activity change below about -80%; inconclusive = between about -30% and that limit;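 also: parasites exposed to compound for two days anaerobically before the ATP read; % is scaled to controls: 0 for no effect and ±100 for the full control effect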
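Viability, read as ATP luminescence: trophozoites at 100 cells/well, compound added, 48 hrs anaerobic at 37 deg C, then 15-30 min room-temperature development before reading.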
12-LOX inh: Primary qHTS assay for inhibitors of human arachidonate 12S-lipoxygenase (ALOX12): Round 2; Polyunsaturated fatty acid lipoxygenase ALOX12 (Homo sapiens), P18054; purified 12hLO, xylenol orange hydroperoxide absorbance; Potency, µM (doses to about 108 µM), inactives show at the top dose activity change, negative = inhibition, most hits filed as inhibitors; 580,000 compounds, 1.1% hits; AID 1671190, 2021; also: potency is read from the fitted curve at half-maximal effect; % is scaled to controls: 0 for no effect and ±100 for the full control effect
Target sequence (P18054 whole entry, looked up): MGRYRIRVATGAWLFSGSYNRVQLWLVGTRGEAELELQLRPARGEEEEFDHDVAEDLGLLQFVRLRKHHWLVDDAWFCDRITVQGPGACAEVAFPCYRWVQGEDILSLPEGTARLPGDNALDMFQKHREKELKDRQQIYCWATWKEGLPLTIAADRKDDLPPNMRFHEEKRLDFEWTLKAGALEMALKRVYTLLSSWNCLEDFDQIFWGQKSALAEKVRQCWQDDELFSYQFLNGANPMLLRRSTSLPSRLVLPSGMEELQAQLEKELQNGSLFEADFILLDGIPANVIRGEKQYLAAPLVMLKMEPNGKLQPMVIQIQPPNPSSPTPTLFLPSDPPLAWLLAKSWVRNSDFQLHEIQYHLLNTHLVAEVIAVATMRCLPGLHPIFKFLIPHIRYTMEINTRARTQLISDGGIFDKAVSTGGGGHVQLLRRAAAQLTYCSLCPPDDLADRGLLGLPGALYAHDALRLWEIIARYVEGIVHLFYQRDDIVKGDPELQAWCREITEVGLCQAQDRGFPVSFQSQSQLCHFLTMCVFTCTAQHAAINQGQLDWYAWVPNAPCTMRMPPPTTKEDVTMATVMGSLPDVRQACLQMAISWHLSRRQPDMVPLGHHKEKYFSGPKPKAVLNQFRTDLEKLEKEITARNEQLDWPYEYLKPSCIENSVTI
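Purified human 12hLO (150 nM final) in 25 mM Hepes, 0.01% Triton X-100, pH 7.0 was preincubated 15 min at room temperature with compound. Then 40 uM arachidonic acid was added, 30 min. Hydroperoxide was read by Fe-XO absorbance ratio 573/405 nm.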
PTHR1 ag: qHTS for PTHR1 Agonists: Primary Screen | HEK293 GP2 PTHR1 cells, GloSensor cAMP luminescence, 1 h | Potency, µM (top dose mostly 115 µM), for inactives: at the top dose activation, usual class: activators | 410,000 compounds, 0.075% hits | Parathyroid hormone/parathyroid hormone-related peptide receptor (Homo sapiens), Q03431; also: potency is read from the fitted curve at half-maximal effect; nearly all actives have a fitted effect of over 55% in size
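HEK-293-derived GP2 cells expressing PTHR1 and a GloSensor cAMP reporter, 3,000/well, plated overnight, given luciferin plus IBMX (each 0.5 mM as added) for 1 h at 37 °C, then compound for 1 h at 37 °C. Luminescence was read after 15 min at room temperature.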
ERG Ets-DNA blk: qHTS for Small Molecule Inhibitors of the ERG Ets/DNA interaction. fluorescence polarization, His-ERG Ets domain / labelled DNA. Potency, µM (highest dose often 76.9 µM), without a hit: at the top dose FP activity, negative = inhibition, hits mostly inhibitors. 370,000 compounds, 0.028% hits. AID 624246, 2012; active = well fitted inhibition curve with a large enough effect in the polarisation, with a control signal flat; inconclusive = small, poorly fitted or top-dose-only effect, or effect the other way, or a change in a side signal; inactive = no such curve, though single readings can be large or run the other way; the % refers to the polarisation;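 also: polarization taken with two DNA probes labelled with fluorescein and Texas red; potency is read from the fitted curve at half-maximal effect; % of control where 0% means no effect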
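His-tagged ERG Ets domain (1 uM in the protein solution; 300mM KCl, 50mM Tris-HCl, 1mM EDTA, 1mM DTT, pH 7.5) received compound, then a probe mix of 5 nM fluorescein-DNA and 100nM Texas-615-DNA. Fluorescence polarization was read for both dyes.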
Numbers without * were called inactive; i = inactive; ? = inconclusive; . = no result shown; ! = not active in a repeat; [ ] = remark or other dose. Unless noted, calls follow the shape of the dose curve; as a rule, active = well fitted curve in the direction sought with a large enough effect; inconclusive = small, poorly fitted or top-dose-only effect, or another doubt; inactive = no such curve, though single readings can be large; an effect the other way counts as inactive or inconclusive.

SMILES	PINK1 modulator	miR-21 reporter	Giardia kill	12-LOX inh	PTHR1 ag	ERG Ets-DNA blk
CC1=C(C(=O)OC(C)C)C(c2ccccc2Cl)CC(=O)N1Cc1cc(F)cc(F)c1 (stereo not given)	.	.	.	24%	.	.
Cc1cscc(C)c1=S	0%	.	.	18µM*	i	.
Cc1cccc[n+]1CCCCCCCCCC[n+]1ccccc1C	2%	29%	0	14µM*!	i	3%
COCCN(CCOC)S(=O)(=O)c1ccc(C(=O)NC2CCN(Cc3ccccc3)CC2)cc1	1%	13%	6	149%	i	-6%
O=C(NCCNC(=O)c1cc(F)cc(F)c1)c1cc(F)cc(F)c1	8%	-3%	15	-2%	i	4%
CCCc1ccc(-c2c(C)sc(N)c2C#N)cc1	4%	-15%	-23	?	-15%	5%
O=C(O)c1ccc(CSc2ncn[nH]2)cc1	-6%[38.3 µM]	-10%	-3	-11%[57.4 µM]	i	.
CCCCCCN1C[C@H](O)[C@@H](n2cc(-c3ccc(F)cc3)nn2)C[C@@H]1c1ccc(Cl)cc1	16µM*	.	.	-65%	-35%	.
CCn1c(CNC(=O)COc2ccc(C(C)C)cc2)nnc1SCC(=O)Nc1cc(F)ccc1C	-7%[38.3 µM]	17%	-5	22µM*	i	.
Cc1ccc([C@@H]2[C@@H]3C(=O)N(C)C(=O)[C@@H]3[C@]3(C)C(=O)N(CCO)CC(=O)N23)o1	0%	0%	7	20%	-24%	-1%
COc1ccccc1C(=O)NCC(c1cccnc1)N1CCc2ccccc2C1 (stereo not given)	-1%	-32%	.	-3%	-13%	-9%
CN(C)C(=O)c1ccc(-c2nccc(NCc3ccccc3)n2)cc1	5%	.	.	45µM*	.	.
CCn1c(CSc2nnc(-c3ccncc3)n2C)nc2cc(C(=O)O)ccc21	0%	-1%	9	?	-17%	25µM*
CCN1C(=O)c2cccc3c(S(=O)(=O)NCCCN4CCOCC4)ccc1c23	2%	-1%	1	0%	-7%[57.5 µM]	-11%
CCCSc1nc(=O)c2c(n1C)NC(=O)CC2c1cc(C)ccc1C (stereo not given)	.	.	.	-19%	.	.
N#CCCCn1c(-c2ccccc2)noc1=O	1%[38.3 µM]	0%	0	3%	-7%[57.5 µM]	2%
CCn1cc([N+](=O)[O-])c(C(=O)Nc2nc(-c3ccc(C)c(C)c3)c(C)s2)n1	2.8µM*	-4%	-18	3%	i	-3%
c1ccc(SCCN2CCN(c3ccccc3)CC2)cc1	0%	-36%	23	13µM*	-17%	-6%
Cn1c(-c2ccc3c(c2)OCO3)cnc1NCc1cccc(O)c1	0%	-26%	-7	11µM*	i	0%
Fc1ccc(-n2[nH]nnc2=S)cc1N1CCCC1	.	-18%	6	8.9µM*	-4%[57.5 µM]	.
COC(=O)C1CCCCN1Cc1nc(N2CCCCC2)c2cc(OC)c(OC)cc2n1 (stereo not given)	1%	.	.	-16%	.	.
Cc1nn(C)cc1CN1C[C@@H]2C(=O)N(Cc3ccc4c(c3)OCO4)C(=O)[C@@H]2C1	.	.	.	63%	.	.
Cc1cccc(NC(=S)N/N=C2\CC(C)(C)Oc3ccc(O)cc32)c1	2%	25%	8	?	-2%	3%
Oc1[nH]c2ccccc2c1N=Nc1c(F)c(F)c(Cl)c(F)c1F	?	-13%	1	57%	-17%	-19%
CC(C)C[C@H]1CNC(=S)N1C[C@H]1CCCN1C[C@H](Cc1ccccc1)N1C[C@H](Cc2ccc(O)cc2)N(CC2CCCCCC2)C1=S	8%	.	.	40µM*	i	.
SMILES	PINK1 modulator	miR-21 reporter	Giardia kill	12-LOX inh	PTHR1 ag	ERG Ets-DNA blk
Cc1ccc2c(ccn3cc4c(c(=O)n(C)c(=O)n4C)c23)c1	6%	-9%	2	-7%	-22%	7%
COc1ccc(C2=Nc3ccccc3OC2)cc1	-2%	-46%	-4	45µM*	-7%	8%
CC(C)(O)CCc1c(-c2ccc(O)cc2O)oc2c3c(cc(O)c2c1=O)OC(C)(C)C=C3	1%	.	-20	45µM*	i	5%
COc1ccc(-c2c[n+](CC(=O)OC3CC(C)CCC3C(C)C)c3n2CCC3)cc1 (stereo not given)	40µM*	?	3	7%	-94%	7%
O=C(CCc1ccc(Oc2cc([N+](=O)[O-])cc([N+](=O)[O-])c2)cc1)N1CCCCC1	-1%	4%	-22	-16%	-2%[57.5 µM]	-11%
COc1ccc(S(=O)(=O)N2CC(=O)Nc3ccccc32)cc1Cl	0%	-6%	-12	6.3µM*	-2%	6%
O=C(N[C@@H](Cc1c[nH]c2ccccc12)C(=O)O)c1ccc(Cl)cc1	-1%	-2%	-3	-13%	1%	-1%
Oc1ccc2ccccc2c1CNc1ccccn1	4%	4%	-3	35µM*	-22%	-6%
O=C(c1ccc(Cl)cc1)c1coc2ccc(O)cc12	-2%	-32%	-17	248%	-16%[57.5 µM]	12%
Cc1ccc(NC(=O)CN2CCc3sccc3C2c2cccs2)cc1S(=O)(=O)N(C)C (stereo not given)	.	.	.	0%	.	.
Cc1ccc(NC(=S)Nc2cccc3ccccc23)cc1F	0%	-39%	-16	40µM*	i	-5%
CN(NC(=O)c1ccccc1)C1=NS(=O)(=O)c2ccccc21	0%	0%	8	-10%	-3%	-2%
CCCCN1C=CC(=C2C(=O)c3ccccc3C2=O)C=C1	-1%	?	-95*	-5%	-38%	10%
CC(C)C[C@H]1CNC(=S)N1CC1CCCN1C[C@H](Cc1ccc(O)cc1)N1C[C@H](Cc2ccccc2)N(CC2CCCCCC2)C1=S (stereo not given in full)	3%	.	8	?	-35%	6%
CCCNc1nc(NCc2ccccc2OC)c2cnn(C)c2n1	5%	-1%	.	40µM*	-23%	-5%
COc1cccc(-c2n[nH]c(=S)n2Cc2ccco2)c1	-1%	-1%	4	18µM*	i	8%
O=C1CCCC2=C1C1(CCCC1)N=C(Nc1nc3ccccc3s1)N2	11µM*	2%	-27	12%	i	1%
CCN(CC(=O)NCc1cccs1)C(=O)c1ccc([N+](=O)[O-])o1	0%	.	-91*	-11%	i	2%
CCOC(=O)c1ccc(NS(=O)C23CC4CC(CC(C4)C2)C3)cc1 (stereo not given)	0%[38.3 µM]	-16%	-4	7.1µM*	i	.
Cn1c(=O)n(C)c2cc(NS(=O)(=O)c3ccccc3)c(NCc3ccccc3)cc21	1%	-11%	.	7%	-9%	0%
